We go through six compounds from PubChem BioAssay (EPA / NIEHS).

The nature of experiment [1]: ATG_M_06_CIS: Attagene CIS-FACTORIAL HepG2 Assay for M06 Transcription Factor (Internal Marker) (AID 2282950). The settings on record: HepG2 Attagene CIS-FACTORIAL M06 internal marker reporter; actives raise or lower the signal. In outline: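 Measured 24 h post-dosing in transiently transfected HepG2 cells, this internal-marker endpoint reports reporter mRNA via RT-PCR with fluorescent primer extension and capillary electrophoresis. DMSO served as negative control and baseline for bidirectional fitting.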

The target in experiment [2] is Hypoxia-inducible factor 1-alpha (Homo sapiens) (UniProt Q16665). Nature of the experiment: ATG_HIF1a_CIS: Attagene CIS-FACTORIAL HepG2 Assay for human Hypoxia Inducible Factor 1 (HIF1A) (AID 2282951). The settings on record: HepG2 Attagene cis-factorial HIF1a reporter transcription; actives raise or lower the signal. In outline: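 HepG2 cells transiently transfected with multiple cis-regulated reporter transcription units measure endogenous transcription factor activity. After 24 h exposure, reporter mRNA is quantified by RT-PCR with 6-FAM labelling, HpaI digestion and capillary electrophoresis. Bidirectional fitting against DMSO.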
Sequence of Hypoxia-inducible factor 1-alpha (Homo sapiens) (Q16665 whole entry, looked up): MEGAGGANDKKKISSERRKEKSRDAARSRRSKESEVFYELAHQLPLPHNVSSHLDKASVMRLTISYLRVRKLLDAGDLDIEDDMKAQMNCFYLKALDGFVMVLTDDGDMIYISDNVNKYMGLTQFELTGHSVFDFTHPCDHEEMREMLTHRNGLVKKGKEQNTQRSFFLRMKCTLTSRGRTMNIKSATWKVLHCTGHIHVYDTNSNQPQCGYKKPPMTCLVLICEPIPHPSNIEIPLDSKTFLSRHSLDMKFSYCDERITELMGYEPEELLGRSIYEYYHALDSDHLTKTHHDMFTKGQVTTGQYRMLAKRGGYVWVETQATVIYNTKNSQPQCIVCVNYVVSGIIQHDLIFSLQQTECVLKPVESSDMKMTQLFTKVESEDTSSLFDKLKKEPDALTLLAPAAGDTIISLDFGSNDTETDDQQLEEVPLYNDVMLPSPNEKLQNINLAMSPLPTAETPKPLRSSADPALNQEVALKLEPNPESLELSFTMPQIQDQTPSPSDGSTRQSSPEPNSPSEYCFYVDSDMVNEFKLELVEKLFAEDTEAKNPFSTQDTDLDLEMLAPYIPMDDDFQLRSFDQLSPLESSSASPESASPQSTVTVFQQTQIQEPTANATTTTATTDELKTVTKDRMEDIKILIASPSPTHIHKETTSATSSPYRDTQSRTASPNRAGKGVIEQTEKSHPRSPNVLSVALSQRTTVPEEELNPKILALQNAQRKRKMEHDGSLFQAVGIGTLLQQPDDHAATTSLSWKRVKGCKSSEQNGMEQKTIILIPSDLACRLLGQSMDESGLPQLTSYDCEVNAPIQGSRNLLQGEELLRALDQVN

Experiment [3] has as its target Hepatocyte nuclear factor 6 (Homo sapiens) (UniProt Q9UBC0). Briefly: ATG_HNF6_CIS: Attagene CIS-FACTORIAL HepG2 Assay for human Hepatocyte Nuclear Factor 6 (HNF6) (AID 2282952). The settings on record: HepG2 Attagene cis-factorial HNF6 reporter transcription; actives raise or lower the signal. In outline:
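Endogenous transcription factor activity in human HepG2 liver cells was captured through cis-regulated reporter constructs. After 24 h treatment, reporter mRNA was measured by RT-PCR with capillary electrophoresis, and activity was fitted in both directions relative to DMSO.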

The target in experiment [4] is Heat shock factor protein 1 (Homo sapiens) (UniProt Q00613). Nature of the experiment: ATG_HSE_CIS: Attagene CIS-FACTORIAL HepG2 Assay for human Heat Shock Transcription Factor 1 (HSE) (AID 2282953). The note with it: HepG2 HSE cis-reporter, Attagene RNA transcription; actives raise or lower the signal. In outline:
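Reporter mRNA induction in HepG2 is measured 24 h after dosing, using transiently transfected multiplexed cis-regulated reporter units. Signal comes from capillary electrophoresis of labelled RT-PCR products, with DMSO as negative control.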

Experiment [5] in a line: ATG_MRE_CIS: Attagene CIS-FACTORIAL HepG2 Assay for human Metal Responsive Element (MRE) (AID 2282954). The note with it: HepG2 MRE cis-reporter transcription, Attagene multiplex; actives raise or lower the signal. In outline: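 Cells were transfected with cis-promoter reporter transcription units, then dosed for 24 h. RNA was reverse-transcribed, amplified, fluorescently labelled and resolved by capillary electrophoresis, and activity was fitted in both directions relative to DMSO.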

Experiment [6] in a line: ATG_PBREM_CIS: Attagene CIS-FACTORIAL HepG2 Assay for human Phenobarbital-responsive Enhancer Module (PBREM) (AID 2282955). The note with it: HepG2 PBREM cis-reporter, Attagene multiplexed transcription; actives raise or lower the signal. In outline:
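HepG2 cells transiently transfected with multiple cis-regulated reporter units measure endogenous transcription factor activity; 24 h compound exposure. Reporter mRNA quantified by RT-PCR, fluorescent labelling, HpaI digestion and capillary electrophoresis; bidirectional fit versus DMSO.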

Experiment [7] concerns the target Paired box protein Pax-6 (Homo sapiens) (UniProt P26367). Nature of the experiment: ATG_Pax6_CIS: Attagene CIS-FACTORIAL HepG2 Assay for human Paired Box 6 (PAX6) (AID 2282956). The settings on record: HepG2 CIS-FACTORIAL PAX6 reporter transcription, RNA readout; actives raise or lower the signal. In outline:
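Readout: reporter transcript fluorescence after RT-PCR and capillary electrophoresis. Cells: HepG2, transiently transfected with cis-regulated MRTUs. Exposure 24 h. Gain or loss of signal fitted bidirectionally relative to DMSO.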

Experiment [8] is described as follows: ATG_PXRE_CIS: Attagene CIS-FACTORIAL HepG2 Assay for human Pregnane X Receptor Element (PXRE) (AID 2282957). The settings on record: HepG2 Attagene CIS-FACTORIAL PXRE reporter, mRNA; actives raise or lower the signal. In outline:
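Endogenous transcription factor activity in HepG2 was gauged through induction of reporter mRNA driven by a cis-regulating promoter element, sampled 24 h post-treatment. Activity was fitted in both directions against DMSO negative control.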

The nature of experiment [9]: ATG_PPRE_CIS: Attagene CIS-FACTORIAL HepG2 Assay for human Peroxisome Proliferator-activated Response Element (PPRE) (AID 2282958). The settings on record: HepG2 PPRE cis-element reporter, Attagene transcription factor profiling; actives raise or lower the signal. In outline: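 HepG2 cells are transiently transfected with multiplexed cis-promoter reporter units to report endogenous PPAR activity. After 24 h dosing, reporter mRNA is read by RT-PCR and capillary electrophoresis. Fitting is bidirectional against DMSO.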

Each structure is given as a SMILES string. Active and inactive are the calls of the source. Rule for the calls: active = hit-call score of the fitted dose curve at least 0.9, where 1 is the maximum; inactive = score below 0.9.

Sequence of Hepatocyte nuclear factor 6 (Homo sapiens) (Q9UBC0 whole entry, looked up): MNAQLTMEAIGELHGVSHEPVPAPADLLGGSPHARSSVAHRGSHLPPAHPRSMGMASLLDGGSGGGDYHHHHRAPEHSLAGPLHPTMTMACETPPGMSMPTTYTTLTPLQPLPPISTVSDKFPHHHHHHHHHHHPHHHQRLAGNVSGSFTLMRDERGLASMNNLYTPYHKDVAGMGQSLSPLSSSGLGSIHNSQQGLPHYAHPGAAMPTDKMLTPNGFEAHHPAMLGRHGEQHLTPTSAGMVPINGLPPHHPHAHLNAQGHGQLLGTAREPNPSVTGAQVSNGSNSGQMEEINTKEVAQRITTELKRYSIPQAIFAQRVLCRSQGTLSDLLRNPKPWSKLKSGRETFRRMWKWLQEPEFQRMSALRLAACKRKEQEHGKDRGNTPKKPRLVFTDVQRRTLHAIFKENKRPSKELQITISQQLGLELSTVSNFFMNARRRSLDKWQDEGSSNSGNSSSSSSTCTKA
Sequence of Paired box protein Pax-6 (Homo sapiens) (P26367 whole entry, looked up): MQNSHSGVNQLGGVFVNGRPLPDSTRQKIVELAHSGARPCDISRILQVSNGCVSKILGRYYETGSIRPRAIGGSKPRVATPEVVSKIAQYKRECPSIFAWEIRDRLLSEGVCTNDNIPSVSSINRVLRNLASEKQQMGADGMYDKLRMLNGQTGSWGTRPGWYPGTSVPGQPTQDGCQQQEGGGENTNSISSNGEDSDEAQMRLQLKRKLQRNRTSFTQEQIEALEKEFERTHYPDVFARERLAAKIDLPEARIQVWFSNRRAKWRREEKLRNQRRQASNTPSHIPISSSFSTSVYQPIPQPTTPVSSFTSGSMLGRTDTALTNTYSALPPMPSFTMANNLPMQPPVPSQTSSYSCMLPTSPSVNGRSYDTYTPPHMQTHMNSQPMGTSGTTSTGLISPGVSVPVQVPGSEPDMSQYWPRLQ
Sequence of Heat shock factor protein 1 (Homo sapiens) (Q00613 whole entry, looked up): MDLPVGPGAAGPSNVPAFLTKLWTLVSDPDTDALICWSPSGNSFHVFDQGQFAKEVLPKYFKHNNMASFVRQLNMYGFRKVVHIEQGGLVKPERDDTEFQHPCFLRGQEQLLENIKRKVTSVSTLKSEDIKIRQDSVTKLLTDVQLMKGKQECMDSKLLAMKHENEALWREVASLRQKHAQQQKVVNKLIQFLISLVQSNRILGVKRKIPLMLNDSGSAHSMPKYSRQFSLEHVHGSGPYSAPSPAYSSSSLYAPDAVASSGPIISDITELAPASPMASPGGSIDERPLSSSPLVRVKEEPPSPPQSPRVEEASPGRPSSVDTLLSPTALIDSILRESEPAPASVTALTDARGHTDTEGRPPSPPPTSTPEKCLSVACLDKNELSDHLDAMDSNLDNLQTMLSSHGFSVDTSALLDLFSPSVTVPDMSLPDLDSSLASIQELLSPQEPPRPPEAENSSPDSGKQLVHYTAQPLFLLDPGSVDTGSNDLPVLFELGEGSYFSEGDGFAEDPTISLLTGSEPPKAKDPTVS

Consider `O=C(O)COc1ccc(Cl)cc1`, for which the compound was called inactive in experiment [1], in experiment [2], in [3], in [4], in experiment [5] and in experiment [6]. The compound was classed as inactive in experiment [7], in experiment [8] and in experiment [9].
Take `C#CCOC(=O)/C=C(C)/C=C/CC(C)CCCC(C)C` (stereo not given): the result in experiment [1], in [2], in experiment [3], in experiment [4], in [7] and in [9] was inactive.
As for `O=NN1CCOCC1`, the result in experiment [1], in experiment [2], in experiment [3], in experiment [4], in experiment [5] and in experiment [7] was inactive. The compound was called inactive in experiment [9]. For the same compound, in [8], the AC50 (as a rule, the midpoint of the concentration-response curve, whichever way the signal moves) is 69.6 µM (active).
Turning to `CN(N=O)C(N)=O`, the compound was classed as inactive in experiment [1], in experiment [2], in experiment [3], in experiment [4], in [5] and in experiment [6]. Further, the compound was classed as inactive in experiment [7] and in experiment [8].
Turning to `O=[N+]([O-])c1c2ccccc2cc2ccccc12`, the call in experiment [1], in experiment [2], in experiment [3], in experiment [5], in experiment [6] and in experiment [7] was inactive. Moreover, the AC50 in [8] was 3.8 µM (active).
For `CC(C)C(C)(N)C#N` (stereo not given), the outcome in experiment [1], in experiment [2], in experiment [3], in [4], in experiment [5] and in experiment [6] was inactive. Also, the outcome in experiment [7] was inactive.
